Assay outcomes: PubChem BioAssay, Broad Institute
In the library only some 2.1% were active in any assay of this set; here they are far more common.
INS-1E GSIS act: GLuc luminescence reporter in INS-1E cells, primary screen for activators of glucose-dependent secretion of insulin. INS-1E GLuc reporter insulin secretion, 2-3 h. hit rate 0.61% among 370,000. AID 743287, 2014. activation, % at 16.6 µM;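 active means lowest replicate activation of at least 40%, so every replicate reaches that level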
PGC1a acetyl inh: inhibitors of PGC1a acetylation signal, primary screen, cell-based, U2OS, AlphaScreen, inhibitor mode. AlphaScreen anti-acetyl-lysine; with virally co-expressed GCN5 acetyltransferase. inhibition, % at 15.6 µM. hit rate 0.17% among 350,000;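 active means every replicate shows inhibition of at least 40%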
Env fusion inh: inhibitors of HIV-1 Env-driven cell-cell fusion, primary screen, HeLa-JRFL effector, CEM21 target cells, luciferase; inhibition, % at 12.3 µM; hit rate 1.1% among 360,000; AID 651610, 2012;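 active means mean replicate inhibition score of at least 50 and every replicate individually at or above 50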
NSD2 inh: NSD2 histone methyltransferase inhibitors, primary screen, biochemical, AlphaScreen, single concentration, set 2 | inhibition, % at 12.5 µM | Histone-lysine N-methyltransferase NSD2 (Homo sapiens), O96028 | NSD2 peptide methylation, 120 min | hit rate 0.54% among 310,000; in the data active means inhibition above about 50%
Target sequence (O96028 whole entry, looked up): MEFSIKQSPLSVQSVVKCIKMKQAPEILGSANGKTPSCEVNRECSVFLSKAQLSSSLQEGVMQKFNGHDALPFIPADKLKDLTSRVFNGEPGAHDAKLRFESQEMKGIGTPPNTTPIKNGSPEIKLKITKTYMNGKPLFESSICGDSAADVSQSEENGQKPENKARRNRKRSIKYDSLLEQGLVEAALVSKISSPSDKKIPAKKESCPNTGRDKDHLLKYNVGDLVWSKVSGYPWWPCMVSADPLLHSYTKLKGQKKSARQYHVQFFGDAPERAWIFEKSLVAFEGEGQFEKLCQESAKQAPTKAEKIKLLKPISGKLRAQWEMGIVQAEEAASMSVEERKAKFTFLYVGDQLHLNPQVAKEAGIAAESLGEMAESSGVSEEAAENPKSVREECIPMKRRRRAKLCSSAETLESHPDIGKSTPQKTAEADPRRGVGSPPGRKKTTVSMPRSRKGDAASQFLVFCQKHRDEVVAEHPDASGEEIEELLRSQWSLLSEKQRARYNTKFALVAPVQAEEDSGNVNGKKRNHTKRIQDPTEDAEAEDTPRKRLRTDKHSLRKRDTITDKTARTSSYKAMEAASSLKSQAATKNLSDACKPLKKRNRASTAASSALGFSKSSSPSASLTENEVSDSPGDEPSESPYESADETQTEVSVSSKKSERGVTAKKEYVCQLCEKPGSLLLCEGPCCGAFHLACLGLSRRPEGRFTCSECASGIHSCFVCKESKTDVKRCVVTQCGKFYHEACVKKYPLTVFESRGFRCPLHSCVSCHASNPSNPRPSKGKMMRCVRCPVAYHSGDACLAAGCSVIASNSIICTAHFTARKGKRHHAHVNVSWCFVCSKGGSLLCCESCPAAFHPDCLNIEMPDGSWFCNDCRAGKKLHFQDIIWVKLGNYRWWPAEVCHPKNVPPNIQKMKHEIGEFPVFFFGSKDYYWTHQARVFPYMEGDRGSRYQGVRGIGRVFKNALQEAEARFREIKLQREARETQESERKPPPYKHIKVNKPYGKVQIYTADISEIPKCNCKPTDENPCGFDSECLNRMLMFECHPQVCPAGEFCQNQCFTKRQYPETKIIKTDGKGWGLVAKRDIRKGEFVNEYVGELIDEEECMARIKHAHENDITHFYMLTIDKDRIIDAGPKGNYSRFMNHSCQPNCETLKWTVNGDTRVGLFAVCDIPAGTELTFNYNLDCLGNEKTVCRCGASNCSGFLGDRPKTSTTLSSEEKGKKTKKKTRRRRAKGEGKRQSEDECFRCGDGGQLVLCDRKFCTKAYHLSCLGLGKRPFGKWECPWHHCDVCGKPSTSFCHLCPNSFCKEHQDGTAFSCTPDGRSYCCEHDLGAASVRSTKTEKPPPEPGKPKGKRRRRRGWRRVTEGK
AF4-AF9 inh: inhibitors of AF4 peptide binding to AF9, primary screen, biochemical, AlphaScreen, biotin-AF4 peptide, FLAG-AF9, single point | Protein AF-9 (Homo sapiens), P42568 | inhibition, % at 10 µM | hit rate 0.47% among 350,000 | AID 651704, 2012;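 active means every replicate reaching a set inhibition limit, whatever the replicate mean, cut at about 25% in these data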
AlphaScreen intf: AlphaScreen signal interference counter-screen, dose response, artefact control, biochemical, cherry-picked samples, luminescence; shares compounds with AF4-AF9 inh; AC50, µM (top dose mostly 12 µM); hit rate 45% among 530; AID 720494, 2013; cut-off not given, nearly all actives have AC50 up to about 14 µM
Hits are given with their value; 0 = inactive; ? = inconclusive; - = not tested or not shown.

SMILES | INS-1E GSIS act | PGC1a acetyl inh | Env fusion inh | NSD2 inh | AF4-AF9 inh | AlphaScreen intf
CN(C)c1ccc(C(CNC(=O)c2ccccc2)c2c[nH]c3ccccc23)cc1 (centres undefined) | 0 | - | 0 | - | 29 | 0
CCOc1ccc(/C=N/Nc2cc(N3CCOCC3)ncn2)c(O)c1 | - | 0 | 0 | 0 | 32 | 14µM
CC1=NN(c2ccccc2)C(=O)/C1=C/C=C/c1ccc(N(C)C)cc1 | 0 | - | 0 | 0 | 67 | 0
CCCC(=O)NC(c1ccc(OC)cc1)c1ccc2cccnc2c1O (centres undefined) | 0 | - | 0 | 0 | 29 | 2.6µM
CO[C@@H]1CN(C)C(=O)c2ccc(NC(=O)Cc3ccccc3)cc2OC[C@H](C)N(C)C[C@H]1C | 0 | 0 | 0 | - | 0 | -
CO[C@H]1CN(C)C(=O)c2cc(NS(=O)(=O)c3ccc(C)cc3)ccc2OC[C@H](C)NC[C@@H]1C | 0 | 0 | 0 | - | 0 | -
CCOC(=O)[C@@H]1[C@H]2COc3ccccc3[C@@H]2N2C(=O)N(c3cccc(Cl)c3)C(=O)[C@]12C | 0 | 0 | 0 | - | 0 | -
Cc1[nH]n(-c2ccccc2)c(=O)c1N=Nc1c(O)cc(S(=O)(=O)N(C)C)c2ccccc12 | - | 0 | ? | - | 50 | 0
CCOC(=O)c1c(S(=O)(=O)N(C)Cc2ccccc2)c(C)n(C)c1C | 0 | 0 | 0 | 0 | 0 | -
CC(N)=Nc1ccc([N+](=O)[O-])cc1 | 0 | 0 | 0 | 0 | - | -
Cc1[nH]c2ccccc2c1N=Nc1ccccc1F | 0 | 0 | 0 | 0 | 41 | 8µM
O=[N+]([O-])c1cc(/C=N/Nc2nc3ccccc3[nH]2)c(O)cc1O | 0 | - | 0 | 0 | 41 | 1.6µM
Cc1[nH]c2ccccc2c1C(C#N)(C#N)C1C(=O)c2ccccc2C1=O | 0 | 0 | 0 | - | 65 | 2µM
C[C@H]1CCCCO[C@H](CN(C)Cc2ccc(Cl)c(Cl)c2)[C@@H](C)CN([C@@H](C)CO)C(=O)c2cc(N(C)C)ccc2O1 | - | 0 | 0 | - | 63 | 13µM
CC(=O)Nc1ccc(NC(=O)C(C)OC(=O)CCCN2C(=O)c3cccc4cccc(c34)C2=O)cc1 (centres undefined) | 0 | 0 | - | 0 | 0 | -
COc1ccc(NC2CCCN(Cc3cccc4cnccc34)C2)cc1OC (centres undefined) | 0 | - | 0 | 0 | 26 | 0
C[C@H]1CN([C@@H](C)CO)C(=O)c2cc(N(C)C)ccc2O[C@@H]1CN(C)Cc1ccc(Cl)c(Cl)c1 | 0 | 0 | 0 | - | 29 | 0
Cc1cccc(OCC(=O)NNC(=O)c2cc(S(=O)(=O)N(C)C)ccc2N2CCCC2)c1 | 0 | 0 | 0 | 0 | 0 | -
Oc1cccc(C(Nc2nccs2)c2ccc3cccnc3c2O)c1 (centres undefined) | 0 | 0 | 0 | 0 | 49 | 3.3µM
COc1cccc(NC(=O)N(C)C[C@@H]2Oc3cc(-c4ccccc4OC)ccc3S(=O)(=O)N([C@H](C)CO)C[C@H]2C)c1 | 0 | 0 | 0 | - | 0 | -
COC(=O)c1ccc2c(=O)n(CCCN3CCCC3=O)c(=S)[nH]c2c1 | 0 | 0 | - | 0 | 0 | -
COc1ccc(S(=O)(=O)Nc2ccc3c(c2)C(=O)N([C@@H](C)CO)C[C@@H](C)[C@@H](CN(C)S(=O)(=O)c2ccccc2)OCCCC[C@@H](C)O3)cc1 | 0 | 0 | - | - | 0 | -
CCN(CC)C(=O)CSC(Nc1ccc(F)cc1)=C(C#N)C#N | - | 0 | 0 | 0 | 0 | -
Cc1noc(C)c1NC(=O)N[C@H]1CC[C@@H](CCNC(=O)C2CC2)O[C@@H]1CO | 0 | 0 | 0 | - | 0 | -
COC1=C(Nc2ccccc2OC)C(=O)c2ccccc2C1=O | 0 | 0 | 0 | 74 | 50 | 7.9µM
SMILES | INS-1E GSIS act | PGC1a acetyl inh | Env fusion inh | NSD2 inh | AF4-AF9 inh | AlphaScreen intf
Cn1cnc(S(=O)(=O)N[C@@H]2C=C[C@H](CC(=O)Nc3ccc(-c4ccccc4)cc3)O[C@H]2CO)c1 | 0 | 0 | 0 | - | 0 | -
CCOC(=O)[C@]12CCC=C1N(Cc1cccc3ccccc13)C(=O)[C@H](CC(=O)NCCC(C)C)C2 | 0 | - | 0 | - | 0 | -
COc1ccc2c3c([nH]c2c1)C(C)N(CCC(=O)NN)CC3 (centres undefined) | 0 | 0 | 0 | 0 | 0 | -
C[C@@H]1CN([C@H](C)CO)C(=O)Cc2cc(N(C)C)ccc2O[C@@H]1CN(C)Cc1ccc(Cl)c(Cl)c1 | 0 | 0 | 0 | - | 31 | 0
O=C(N/N=C/c1cc(Cl)cc([N+](=O)[O-])c1O)c1cccc(S(=O)(=O)N2CCOCC2)c1 | 0 | 0 | 0 | - | 36 | 12µM
Cc1ccc(S(=O)(=O)/N=C(/Nc2nc(C)cs2)c2ccccc2)cc1 | 0 | - | 0 | 0 | 0 | -
CC(C)Oc1ccccc1-c1cc(C(=O)N/N=C/c2cccnc2)c2ccccc2n1 | 0 | 0 | 0 | 0 | 0 | -
